Measured values published in paper PMC5540273 (PLoS ONE, 2017).
Where two headings read alike, the source gives them in different places.

Columns and labels:
[1] = system: CDC2L2; settings: concentration: 1 μM,replicates: in singlicate; n = 1
[2] = system: T1, CDC2L5; settings: n = 1
T1 construct: gene CDK13

[3] = system: T2, CDK11; settings: concentration: 1 μM,replicates: in singlicate; n = 1
T2 construct: gene CDK19

[4] = system: CDK2; settings: concentration: 1 μM,replicates: in singlicate; n = 1
[5] = system: CDK3; settings: concentration: 1 μM,replicates: in singlicate; n = 1
[6] = system: CDK4-cyclinD1; settings: n = 1
[7] = system: CDK4-cyclinD3; settings: n = 1
[8] = system: CDK4; settings: n = 1
[9] = system: CDK5; settings: concentration: 1 μM,replicates: in singlicate; n = 1
[10] = system: CDK7; settings: concentration: 1 μM,replicates: in singlicate; n = 1
[11] = concentration: 1 μM,replicates: in singlicate
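Also: KINOMEscan kinase panel screen.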

Compound | %Inh [1] | %Inh [2, 11] | %Inh [3] | %Inh [4] | %Inh [5] | %Inh [6, 11] | %Inh [7, 11] | %Inh [8, 11] | %Inh [9] | %Inh [10] | %Inh ([2]; 1 µM) | %Inh ([6]; 1 µM) | %Inh ([7]; 1 µM) | %Inh ([8]; 1 µM)
CC(=O)Nc1ccc(-c2cc3ncnc(SCC(=O)O)c3s2)cc1 | 17% | 0% | 26% | 12% | 4% | 16% | 31% | 0% | 14% | 40% | – | – | – | –
COc1cccc(C2=C(Nc3cccc(Cl)c3)C(=O)NC2=O)c1 [SB-341556] | 0% | 0% | 0% | 7% | 4% | 0% | 14% | 0% | 0% | 14% | – | – | – | –
CC(C)c1nc(-c2cccc(NS(=O)(=O)c3ccccc3)c2)c(-c2ccnc(Nc3ccc4c(c3)CN(C)CC4)n2)s1 [GSK1649598] | 24% | 92.7% | 0% | 99.3% | 99.6% | 65% | 44% | 93.7% | 87% | 78% | – | – | – | –
O=C(Nc1cccc(Oc2ccc3nccn3n2)c1)Nc1cccc(C(F)(F)F)c1 | 6% | 13% | 98.7% | 0% | 32% | 33% | 0% | 0% | 0% | 0% | – | – | – | –
CCOC(=O)N1CCC(n2cnc(-c3ccc(F)cc3)c2-c2ccnc(N)n2)CC1 [SB-219952] | 23% | 30% | 29% | 0% | 0% | 24% | 6% | 32% | 0% | 30% | – | – | – | –
C[C@@H]1CCN(C(=O)N2CCCC2)C[C@@H]1N(C)c1ncnc2[nH]ccc12 | 0% | 6% | 2% | 0% | 15% | 21% | 8% | 11% | 18% | 34% | – | – | – | –
Cc1cccc(-c2nc(Nc3ccncc3)c3sccc3n2)n1 [GW869641] | 0% | 11% | 8% | 3% | 0% | 0% | 24% | 23% | 14% | 44% | – | – | – | –
CCn1c(-c2nonc2N)nc2cncc(Br)c21 [SB-738004] | 13% | 18% | 14% | 1% | 3% | 43% | 0% | 36% | 0% | 48% | – | – | – | –
Cn1ccc2ncnc(Oc3ccc(NC(=O)Nc4cc(C(C)(C)C)on4)c(Cl)c3)c21 | 4% | 26% | 100% | 12% | 2% | 0% | 2% | 2% | 0% | 55% | – | – | – | –
Cc1ccn2nc(-c3ccc(F)cc3)c(-c3ccncc3)c2c1.Cl [GW457859] | 24% | 0% | 1% | 0% | 2% | 18% | 0% | 50% | 0% | 47% | – | – | – | –
Cn1ccc2ncnc(Oc3ccc(NC(=O)Nc4cnn(C(C)(C)C)c4)c(Cl)c3)c21 | 0% | 45% | 99.6% | 0% | 0% | 0% | 0% | 0% | 2% | 27% | – | – | – | –
CS(=O)(=O)c1cccc(CNc2nc(Nc3ccc4c(c3)[C@@H]3C[C@@H]4CNC3=O)ncc2C(F)(F)F)c1 | 0% | 2% | 0% | 46% | 33% | 97.1% | 96.4% | 60% | 82% | 94% | – | – | – | –
CC(C(=O)NC1CCN(c2ccnc(Nc3ccc(F)cc3)n2)C1)c1ccc(Cl)cc1 (centres unmarked) [GSK1379713] | 0% | 0% | 6% | 0% | 23% | 0% | 0% | 0% | 0% | 0% | – | – | – | –
CNC(=O)c1ccccc1Nc1nc(Nc2cccc(CS(C)(=O)=O)c2)ncc1C.O=CO [GSK1520489] | 0% | 0% | 0% | 16% | 36% | 0% | 19% | 30% | 0% | 89% | – | – | – | –
O=C(NOCC1CC1)c1cc(Br)c(F)c(F)c1Nc1ccc(I)cc1Cl | 0% | 0% | 0% | 0% | 14% | 0% | 17% | 14% | 0% | 0% | – | – | – | –
Cn1ccc2ncnc(Oc3ccc(NC(=O)Nc4cccc(C(F)(F)F)c4)c(Cl)c3)c21 | 5% | 0% | 99.8% | 0% | 5% | 8% | 0% | 0% | 0% | 2% | – | – | – | –
Cc1cccc2c(-c3ccncc3)c(-c3ccc(F)cc3)nn12.Cl [GW461487] | 0% | 0% | 0% | 0% | 0% | 0% | 0% | 36% | 0% | 0% | – | – | – | –
Cl.c1ccc(Oc2ccc(Nc3ccnc4cc(-c5ccc(CN6CCNCC6)o5)ccc34)cc2)nc1 [GW567142] | 16% | 0% | 10% | 0% | 0% | 0% | 0% | 14% | 0% | 52% | – | – | – | –
CCn1c(-c2nonc2N)nc2cncc(CNC3CCNCC3)c21.Cl [SB-747651] | 0% | 0% | 5% | 0% | 11% | 0% | 14% | 33% | 0% | 0% | – | – | – | –

Compound | %Inh [1] | %Inh [2, 11] | %Inh [3] | %Inh [4] | %Inh [5] | %Inh [6, 11] | %Inh [7, 11] | %Inh [8, 11] | %Inh [9] | %Inh [10] | %Inh ([2]; 1 µM) | %Inh ([6]; 1 µM) | %Inh ([7]; 1 µM) | %Inh ([8]; 1 µM)
CCN1CCN(CCCC(=O)Nc2n[nH]c3nc(-c4ccc(O)cc4)c(Br)cc23)CC1 [SB-731579] | 4% | 0% | 0% | 1% | 30% | 99.5% | 95.1% | 22% | 0% | 94.7% | – | – | – | –
C[C@@H]1CNc2c(sc3ccc4nc(-c5ccncc5)ccc4c23)C(=O)N1 | 2% | 0% | 25% | 0% | 0% | 0% | 2% | 0% | 11% | 77% | – | – | – | –
CN1CCN(CCCNc2nccc(-c3c(-c4ccc(F)cc4)nn4cc(C(N)=O)ccc34)n2)CC1 [GW622475] | 17% | 0% | 40% | 0% | 18% | 0% | 0% | 20% | 0% | 0% | – | – | – | –
COC(=O)c1cccc(NC(=O)NC2CCN(c3ccnc(Nc4cc(OC)c(OC)c(OC)c4)n3)C2)c1 (centres unmarked) [GSK1379767] | 36% | 0% | 24% | 0% | 12% | 27% | 0% | 37% | 0% | 16% | – | – | – | –
CCCC(=O)Nc1n[nH]c2ncccc12 [SB-601436] | 0% | 0% | 0% | 0% | 1% | 0% | 0% | 0% | 0% | 0% | – | – | – | –
Cc1ccc(CC(=O)N2CCc3cc(-c4cn(C)c5ncnc(N)c45)ccc32)cc1 [GSK2634758] | 21% | 0% | 72% | 5% | 0% | 0% | 0% | 26% | 10% | 1% | – | – | – | –
O=C(Nc1n[nH]c2cc(-c3ccco3)ccc12)C1CC1 [SB-737447] | 7% | 19% | 0% | 49% | 7% | 0% | 6% | 5% | 11% | 38% | – | – | – | –
N#Cc1cccc(C(=O)NC2CCN(c3ccnc(Nc4ccc(F)cc4)n3)C2)c1 (centres unmarked) [GSK1379708] | 0% | 0% | 4% | 0% | 0% | 0% | 0% | 10% | 0% | 0% | – | – | – | –
CS(=O)(=O)Nc1ccc(-c2ccnc3[nH]ccc23)cc1 [GSK993273] | 0% | 0% | 45% | 0% | 15% | 0% | 0% | 0% | 0% | 37% | – | – | – | –
COc1cc2c(Nc3ccc(NC(=O)c4ccccc4)cc3)ncnc2cc1OCCCN1CCOCC1 [GSK301329] | 7% | 0% | 0% | 0% | 2% | 0% | 0% | 7% | 0% | 24% | – | – | – | –
O=C(Nc1ccccc1)c1cccc(Oc2ccc3nccn3n2)c1 | 28% | 0% | 0% | 0% | 15% | 11% | 6% | 22% | 0% | 12% | – | – | – | –
Nc1nccc(-c2ccc3c(N)n[nH]c3c2)n1 [GSK1034945] | 4% | 0% | 37% | 0% | 13% | 0% | 0% | 1% | 0% | 0% | – | – | – | –
COc1ccc(Nc2nccc(N3CCC(NC(=O)c4cccc(C#N)c4)C3)n2)cc1 (centres unmarked) [GSK1379730] | 0% | 0% | 4% | 0% | 26% | 34% | 0% | 36% | 7% | 0% | – | – | – | –
CN(c1ccc2c(c1)nc(NCc1ccc(F)cc1)n2C)c1ccnc(Nc2ccc(CS(C)(=O)=O)cc2)n1.Cl [GW813244] | 92.6% | 0% | 26% | 5% | 6% | 0% | 10% | 22% | 0% | 31% | – | – | – | –
CC(=O)c1c(-c2ccncc2)[nH]c(-c2ccncc2)c1C [GW493036] | 4% | 0% | 13% | 31% | 53% | 0% | 38% | 0% | 0% | 96.2% | – | – | – | –
NC(=O)c1ccc(-c2cc3ncnc(SCC(=O)O)c3s2)cc1 | 0% | 0% | 0% | 0% | 0% | 1% | 0% | 0% | 18% | 58% | – | – | – | –
CSc1nccc(-c2c(-c3ccc(F)cc3)ncn2CCCN2CCOCC2)n1.Cl [SB-217146] | 0% | 0% | 0% | 0% | 0% | 0% | 0% | 16% | 0% | 12% | – | – | – | –
COc1cccc(CNC(=O)NC2CCN(c3ccnc(Nc4cc(OC)c(OC)c(OC)c4)n3)C2)c1 (centres unmarked) [GSK1379765] | 25% | 0% | 22% | 0% | 8% | 4% | 0% | 14% | 0% | 0% | – | – | – | –
COc1cccc(OC)c1C(=O)Nc1cccc(-c2nn3ccccc3c2-c2ccnc(Nc3cccc(F)c3)n2)c1 [GSK361065] | – | – | – | – | – | – | – | – | – | – | 1% | 0% | 7% | 0%
